Pin1 inhibitor: human Pin1 inhibition; Potency, µM (titrated, usually from 115 µM), without a hit: at the top dose activity, negative = inhibition, most hits filed as inhibitors; Pin1 FP peptide displacement, HiFluor488, 10 min; 390,000 compounds, 0.009% hits; active = well fitted inhibition curve with a large enough effect in the polarisation, with a control signal flat, not every such curve was filed as active; inconclusive = small, poorly fitted or top-dose-only effect, or effect the other way, or a change in a side signal; inactive = no such curve, though single readings can be large or run the other way; the % refers to the polarisation; note: potency is the fitted concentration of half-maximal effect; % is set by controls: 0 for no effect and ±100 for the full control effect
Target sequence (Q13526 whole entry, looked up): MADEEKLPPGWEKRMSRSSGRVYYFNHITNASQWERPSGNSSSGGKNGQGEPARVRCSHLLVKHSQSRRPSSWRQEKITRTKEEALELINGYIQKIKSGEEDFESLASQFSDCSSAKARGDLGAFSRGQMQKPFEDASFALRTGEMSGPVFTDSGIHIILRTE
TrxR1 substrate: substrates of rat thioredoxin reductase 1 | purified TrxR1 substrate turnover, NADPH consumption readout | 390,000 compounds, 0.01% hits | Potency, µM (top dose mostly 114 µM), for the others: at the top dose activity change, negative = substrate turnover; note: potency is the fitted concentration of half-maximal effect; % is set by controls: 0 for no effect and ±100 for the full control effect; nearly all actives have a fitted effect of over 50% in size
Target sequence (O89049 whole entry, looked up): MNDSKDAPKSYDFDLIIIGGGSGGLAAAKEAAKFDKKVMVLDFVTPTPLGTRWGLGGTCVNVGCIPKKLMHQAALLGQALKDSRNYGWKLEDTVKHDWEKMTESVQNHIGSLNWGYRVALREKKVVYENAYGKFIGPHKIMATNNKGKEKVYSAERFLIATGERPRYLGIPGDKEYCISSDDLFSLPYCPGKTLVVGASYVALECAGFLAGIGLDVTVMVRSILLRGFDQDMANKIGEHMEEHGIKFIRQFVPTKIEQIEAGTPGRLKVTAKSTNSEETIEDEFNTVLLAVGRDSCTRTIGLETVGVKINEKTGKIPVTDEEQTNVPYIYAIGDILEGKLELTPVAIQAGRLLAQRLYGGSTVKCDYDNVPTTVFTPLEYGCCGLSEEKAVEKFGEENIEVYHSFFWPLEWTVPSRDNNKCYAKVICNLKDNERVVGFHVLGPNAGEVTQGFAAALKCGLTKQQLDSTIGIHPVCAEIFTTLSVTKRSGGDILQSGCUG
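Rat TrxR1, dispensed at 90 nM, was prereduced with 400 uM NADPH (final) for 5 min at ~22 deg C, then incubated with compound 15 min before 400 uM selenite. A first-read NADPH fluorescence drop versus no-compound background flagged substrates.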
TrxR1 inh-1: rat TrxR1 inhibition; O89049; recombinant rTrxR1, NADPH fluorescence consumption, selenite substrate; Potency, µM (top dose mostly 114 µM), without a hit: at the top dose activity change, negative = inhibition, most hits filed as inhibitors; 390,000 compounds, 1% hits; AID 588453; note: potency is the fitted concentration of half-maximal effect; % is set by controls: 0 for no effect and ±100 for the full control effect; nearly all actives have a fitted effect of over 65% in size
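Rat TrxR1 (90 nM in the dispensed reagent) was pre-reduced with 400 uM NADPH for 5 min at room temperature, then incubated with compound for 15 min. After 400 uM selenite was added, NADPH fluorescence (Ex 340/Em 450 nm) was followed for 8 min.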
N370S GC mod: N370S glucocerebrosidase modulation, Gaucher chaperone candidate | P04062 | N370S GC spleen homogenate, 4MU-glucoside fluorescence | Potency, µM (highest dose often 59.4 µM), for the others: top-dose activity change, negative = inhibition, usual class: inhibitors | 330,000 compounds, 0.092% hits;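 note: potency is the fitted concentration of half-maximal effect; 0% = full enzyme activity and -100% = no enzyme basal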
Akt phos inh: blocks phosphorylation of Akt. Neuro2A IGF-stimulated pAkt S473 HTRF, 20 min; hits give low values. activity change, % for hits at 50 µM. 360,000 compounds, 0.32% hits; in the data active = activity change below about -80%; inconclusive = mostly about -51% to -80%; note: % is set by controls: 0 for no effect and ±100 for the full control effect
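Neuro2A cells (4,500/well, DMEM with 0.5% FBS) were treated with compound at a single 50 µM final concentration, stimulated with 6 nM IGF for 20 min at 37 °C, and lysed. Phospho-Akt Ser473 was read by HTRF as 665/615 ratio ×10^4.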
A-T KAP1 phos: candidate therapy for ataxia-telangiectasia. F2112 A-T fibroblasts, KAP-1 phosphorylation AlphaLISA; neocarzinostatin DNA damage 30 min before lysis. Potency, µM (highest dose often 57.5 µM), for the others: at the highest dose activation, usual class: activators. 320,000 compounds, 0.19% hits. AID 485349; note: potency is the fitted concentration of half-maximal effect; % of control where 0% means no effect; nearly all actives have a fitted effect of over 45% in size
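hTERT-immortalized A-T patient fibroblasts (F2112), 500 cells/well in OPTI-MEM, 1% FBS, got compounds for 60 min, then NCS for 30 min at 37C. Lysates were then assayed for phospho-KAP-1 by AlphaLISA (anti-pKAP1 donor, anti-KAP1 acceptor beads), 6 hr at 25C.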
GR inh: counter-screen for TrxR1 inhibitors: human glutathione reductase inhibition. AID 652020. shares compounds with TrxR1 inh-1. purified GR, DTNB reduction absorbance 405 nm kinetic. activity change, negative = inhibition, % at 57.1 µM. 55 tested, under 10 active
TrxR1 inh-2: validation of rat thioredoxin reductase 1 inhibitors | AID 652023 | recombinant TrxR1, NADPH fluorescence consumption, selenite substrate | Potency, µM, most hits filed as inhibitors | 55 compounds, 50% hits | shares compounds with TrxR1 inh-1
TrxR1 insulin: TrxR1 inhibition in insulin mechanism assay; TrxR1 Trx-coupled insulin reduction, NADPH absorbance 340 nm; shares compounds with TrxR1 inh-1; Potency, µM; 55 compounds, 20% hits;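 active = compounds with a measured potency under 100 micromolar; inconclusive = filed, but no rule given; inactive = potency at or above that, or unmeasurable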
TrxR1 inh-3: blocks rat TrxR1 reduction of DTNB | shares compounds with TrxR1 inh-1 | purified TrxR1, DTNB reduction, A412 | Potency, µM | 55 compounds, 90% hits | AID 652256;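 active = a half-inhibiting concentration could be measured and was below 100 µM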
The depositor's hits bear a star; i = inactive; ? = inconclusive; / = no result shown; ! = a repeat was not active; [ ] = dose if it differs, or a comment. The list is not random: actives were taken first. Their share in the collection is about 1.4%. Unless noted, calls come from the whole dose curve; as a rule, active = well fitted curve in the direction sought with a large enough effect; inconclusive = small, poorly fitted or top-dose-only effect, or another doubt; inactive = no such curve, though single readings can be large; an effect the other way counts as inactive or inconclusive.

SMILES	Pin1 inhibitor	TrxR1 substrate	TrxR1 inh-1	N370S GC mod	Akt phos inh	A-T KAP1 phos	others
C=CCN1C(=O)/C(=C\c2ccc(N3CCOCC3)o2)C(=O)NC1=S	?	-18%	-27%	12%	i	-5%
O=c1[nH]c(=O)n(Cc2ccco2)c(O)c1C=NCc1cccs1	0%	8%	-17%	15%	-93%*	/
CCOc1cc(C=C2C(=O)NC(=O)NC2=O)ccc1OCC(=O)N1CCOCC1	-1%	-1%	?	9%	i	-1%
CN(C)CCCN=Cc1c(O)n(CCc2ccc(F)cc2)c(=O)[nH]c1=O	10%	7%[57.1 µM]	15%[57.1 µM]	3%	-120%*	-3%
CCOC(=O)c1cnc2c(ccc3ccccc32)c1Nc1ccc(C(C)=O)cc1	20%	7%	8%	/	/	/
Cc1ccc(/C=C2/C(=O)NC(=O)N(CC3CCCO3)C2=O)s1 (configuration not stated)	-1%	-1%	50µM*	-2%	i	2%
COc1cccc(NC(=O)C2CCN(c3nnc(C)c4c(C)n(-c5ccccc5)nc34)CC2)c1	?	15%[57.1 µM]	28%[57.1 µM]	/	/	/
C=C(C)C1Cc2c(ccc3c2OC2COc4cc(OC)c(OC)cc4C2C3=O)O1 (configuration not stated)	/	/	/	29%	/	/
NC1CCCCC1N (configuration not stated)	/	/	/	-4%	/	/
CCn1cc2nc(SCc3cccc(C(F)(F)F)c3)n(Cc3ccc(OC)cc3)c(=O)c2n1	?	-12%[57.1 µM]	-6%[57.1 µM]	/	/	/
CC(C)CN(CC(C)C)c1ccc(C=C2C(=O)NC(=S)NC2=O)cc1[N+](=O)[O-]	/	-7%	2.5µM*	-12%	i	-10%
CNc1ccc2oc(C[C@@H]3OC4(CC[C@@H]3C)O[C@H]([C@@H](C)C(=O)c3ccc[nH]3)[C@H](C)C[C@H]4C)nc2c1C(=O)O (some centres not stated)	/	/	/	9%	/	/
CCOc1ccc(C=C2C(=O)NC(=S)NC2=O)cc1OCC	4%	8%[57.1 µM]	8.9µM*	/	i	/
N#CC(C#N)=Cc1ccc([N+](=O)[O-])c(O)c1	/	/	?	-4%	/	/
O=C1C=CC2C3C(=O)N(c4ccccc4)C(=O)C3C1N2Cc1ccccc1 (configuration not stated)	16%	6%[11.4 µM]	3.5µM*	/	i	/	GR inh=-1;TrxR1 inh-2=?;TrxR1 insulin=17µM*;TrxR1 inh-3=1.5µM*
Cc1ccc(C=C2C(Cl)=C(Cl)C(Cl)=C2Cl)cc1	?	1%	3.2µM*	3%	i	1%
Nc1ccccc1N=Cc1c(O)n(CCC2=CCCCC2)c(=O)[nH]c1=O	24%	-8%	?	-4%	-115%*	6%
O=C1NC(=S)N(C2CC2)C(=O)/C1=C/c1ccc2c(c1)CCN2CCCCl	-5%	-10%	7.9µM*	1%	i	3%
CN1C(=O)C(=Cc2cn(CC(=O)N3CCCC3)c3ccccc23)C(=O)N(C)C1=O	?	2%	8%	-5%	i	1%
CN1CC[C@@]2(C)c3cc(OC(=O)Nc4ccccc4)ccc3N(C)[C@@H]12	/	-2%[57.1 µM]	?	1%	/	/
CCOC(=O)[C@]1(C#N)[C@@H]2C=CC(C(C)=O)=CN2[C@@H](C(N)=O)[C@@H]1c1ccsc1	?	9%[57.1 µM]	2%[57.1 µM]	10%	-106%*	-17%
COc1ccc2c(c1)c(C(=O)O)c(C)n2CC(C)C	-1%	12%	14%	3%	i	3%
COc1cc(O)c(C(=O)O)c(-c2cc(O)c(O)cc2C)c1	-19%	0%[57.1 µM]	0.79µM*	-2%	i	19%
CC(=NCCN1CCCCC1)c1c(O)n(Cc2ccccc2)c(=O)[nH]c1=O	?	8%	?	2%	i	3%
C[C@@H]1O[C@@H](O[C@@H]2C=C3CC[C@@H]4[C@@H](CC[C@]5(C)[C@H](c6ccc(=O)oc6)CC[C@@]45O)[C@@]3(C)CC2)[C@H](O)[C@H](O)[C@H]1O	/	4%	9%	/	/	/
SMILES	Pin1 inhibitor	TrxR1 substrate	TrxR1 inh-1	N370S GC mod	Akt phos inh	A-T KAP1 phos	others
CC(C)N(C(=O)CCl)c1ccccc1	-4%	12%	20µM*	0%	i	/
Nc1c(C(=O)NCC2CCCO2)c2nc3ccccc3nc2n1Cc1ccco1 (configuration not stated)	18%	163%	-12%	11%	i	20µM*
N#Cc1c(Oc2cccc(OS(=O)(=O)CCCC(F)(F)F)c2)cccc1C(F)(F)F	/	/	/	2%	/	/
O=C(O)CCC(=O)NCCC1=c2ccccc2=N/C1=C\c1c(O)n(Cc2ccc(F)cc2)c(=S)[nH]c1=O	-8%	6%	35µM*	-4%	i	-10%
CC(C)c1ccc(-n2c(O)c(C=NC(CCS(C)=O)C(=O)O)c(=O)[nH]c2=S)cc1 (configuration not stated)	-1%	-11%	-16%	-4%	i	7.9µM*
CCNc1cc(N2CCN(C)CC2)ccc1[N+](=O)[O-]	-5%	-14%	-5%	26%	i	-2%
CN=C(SCc1ccccc1)c1c(O)n(C)c(=O)n(C)c1=O	1%	-3%[57.1 µM]	-15%[57.1 µM]	5%	-108%*	3%

Source: PubChem
